From PubChem BioAssay (NCI)
About 83,000 compounds went through this panel and 20% of them were active in at least one assay; those are over-represented in the sample as a whole.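 Single-concentration screen, 48 h exposure, 96-well plates. Endpoint: percent growth. Below 10 = active.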 Values without a mark were called inactive. Calls of active or inactive are those of the source.

test system: SNB-75 CNS; test: NCI-60 one-dose screen, 48 h (100 = growth as untreated, 0 = no growth, -100 = all killed); conditions: 10 µM unless noted
Procedure: Growth inhibition of the SNB-75 human tumor cell line is measured as a screen for anti-cancer activity. Cells are grown in 96 well plates and exposed to the test compound for 48 hours. Compounds are tested at a single concentration, which is 10^-5 M for most compounds. The reported endpoint is percent growth (GI% or GIPRCNT), where numbers from 0 - 100% represent growth inhibition, and numbers from -100% - 0 represent cell death. For example, a value of 40 represents 60% growth inhibition. A value of 0 means no net growth occurred over the course of the experiment. A value of -40 indicates 40% of cells at the beginning of the experiment died by the end of the experiment. A value of -100 means all cells are dead at the end of the experiment.
NCI-60 Human Tumor Cell Lines Screen was performed using the standard one-dose NCI protocol, which is described in more detail at https://dtp.cancer.gov/discovery_development/nci-60/default.htm.
Compounds with GIPRCNT values below 10 were considered active. Activity score was based on GIPRCNT using the following formula: […]
Score is 0 for GIPRCNT values of 100 or above, 50 for GIPRCNT values of 0, and 100 for GIPRCNT values of -100.

SMILES	growth
COc1ccc(C2OCC(C)(C)CO2)cc1OC	102%
O=c1[nH]c(=S)c2c(n1CCCO)CCC2	88%
Cc1nc2cc(Nc3nc(Cl)nc(Nc4ccc(F)cc4)n3)ccc2n1Cc1ccccc1	90%
COc1ccc(-c2c3c(N)c4c(nc3nc3c2c(C)nn3-c2ccccc2)CCCC4)cc1	78.6%
COc1cc2cc(Oc3ccc(NC(=O)Nc4ccc(Cl)c(C(F)(F)F)c4)cc3)c(C)nc2cc1OCCN1CCCCC1	-57.9% (active)
O=C(Nc1ccc(Cl)c(Cl)c1)NC(CO)(CO)CO	79.3%
Cc1cccc2c(=O)c3c(sc12)c(NCCCN)nc1ccccc13	19.7%
Cc1ccc(NS(=O)(=O)c2ccc(-c3cnc(C4CC4)o3)cc2)cc1	18.8%
O=C(N/N=C/c1ccc(OC(F)F)c(OC2CCCC2)c1)c1cnn2c1NC(c1ccccc1)C2 (stereo not given)	57.6%
CN1CCN(C(=O)OCCOCCOC(=O)N2CCN(C)CC2)CC1	80.8%
O=C1CCC(N2Cc3c(C#CCCCNC(=O)c4cc5c(o4)C(=O)c4ccccc4C5=O)cccc3C2=O)C(=O)N1 (stereo not given)	-98.7% (active)
FCOC(C(F)(F)F)C(F)(F)F	109%
Oc1cccc(Nc2nc(-c3ccccn3)cs2)c1	94.3%
CN(C)c1ccc(/C=C(\C#N)c2cc3ccccc3n2C)cc1	20.8%
O=C1/C(=C/c2ccc(Oc3ccccc3)cc2)N=C(c2ccccc2)N1CCc1cccs1	63.2%
Cc1nc2cc(Nc3nc(N4CCCCC4)nc(N4CCOCC4)n3)ccc2n1Cc1ccccc1	-12.7% (active)
N#CC1=C(N)Oc2cc(N)ccc2C1c1ccc(F)cc1 (stereo not given)	67.2%
CCN(c1ccc(C(=O)N2CCN(c3ccccc3)CC2)cc1)S(C)(=O)=O	64.1%
COC(=O)c1ccc(C(=O)Nc2ccccc2N)cc1	78.4%
CC(=O)Nc1ccc(Sc2ccc([N+](=O)[O-])o2)cc1	58.3%

SMILES	growth
C(=C\c1ccccc1)/CN1CCN(C(c2ccccc2)c2ccccc2)CC1	85.4%
O=C(N/N=C/c1ccc(F)cc1)c1[nH]c2ccc(I)cc2c1-c1ccccc1	51.7%
CCCCc1ccc(C(O)(CCN2CC3CCC(CC3)C2)c2ccccc2)cc1 (stereo not given)	116%
COc1ccc(-c2cc(=O)oc3c4c(ccc23)OCN(Cc2ccc(F)cc2)C4)cc1	69.7%
O=C(N/N=C(\CS(=O)(=O)c1ccccc1)c1cc2cc(Br)ccc2oc1=O)c1ccccc1	89.8%
O=S(=O)(/N=C1C=C/C(=N\S(=O)(=O)c2ccccc2)c2ccccc2\1)c1ccccc1	96.1%
CC1(C)N=C(N)N=C(N)N1c1cccc(OCCOc2cccc([N+](=O)[O-])c2)c1	51.8%
COc1ccc(/C=N/NC(=O)c2cnn3c2NC(c2ccccc2)C3)cc1OC1CCCC1 (stereo not given)	84.3%
COc1cc(C2=NN(c3ccc(S(N)(=O)=O)cc3)C(c3ccc(Cl)cc3)C2)cc(OC)c1OC (stereo not given)	41.5%
COc1ccc(-c2nc(Nc3ccc(F)cc3)nc(Nc3ccc4c(c3)nc(C)n4Cc3ccccc3)n2)cc1	68%
COc1cccc2c(=O)c3c(sc12)c(NCCN(C)C)nc1ccccc13	-5.46% (active)
COc1ccc2nc(-n3nc(C)cc3C)c(-n3nc(C)cc3C)nc2c1	116%
O=C1OCC2=C1C(c1ccc3c(c1)OCO3)CC(=O)N2c1cccc(Cl)c1 (stereo not given)	80.7%
COc1ccc(-c2nc3sc(C)nn3c2-c2nc3cc(C)c(C)cc3[nH]2)cc1	87.1%
COc1cccc(C2CC(=O)Nc3cc4c(cc32)CCC4)c1OC (stereo not given)	35.3%
Cc1nc2cc(Nc3nc(Nc4ccc(F)cc4)nc(N4CCCC4)n3)ccc2n1Cc1ccccc1	-15.1% (active)
O=C(O)c1ccccc1Oc1cc(-c2ccco2)nc(OCCBr)n1	99.7%
O=C1C(Br)=C(c2ccccc2)C(=O)C(Br)=C1c1ccccc1	78%
O=C1N/C(=C\c2ccccc2)c2ncccc21	91.8%
O=C(CCc1nnc2sc(/C=C\c3ccccc3)nn12)c1nc2ccccc2[nH]1	87.9%
